The campaign covered roughly 310,000 compounds. About 14,000 (4.5%) showed an effect of 50% or more. Effects have a minus sign here. This is one part of a sample in which strong results are shown more often than they occur.

We go through 47 compounds from PMC4336329 (PLoS ONE, 2015).
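Further: peak tail current of the secondary pulse compared with the same well before compound.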

The assay deals with human ether-à-go-go-related gene (hERG) potassium channel (human, UniProt Q12809). The assay is described as follows: primary screen, population patch clamp on CHO cells stably expressing hERG; higher = less effect of the substance.
Chain of human ether-à-go-go-related gene (hERG) potassium channel (Q12809 whole entry, looked up): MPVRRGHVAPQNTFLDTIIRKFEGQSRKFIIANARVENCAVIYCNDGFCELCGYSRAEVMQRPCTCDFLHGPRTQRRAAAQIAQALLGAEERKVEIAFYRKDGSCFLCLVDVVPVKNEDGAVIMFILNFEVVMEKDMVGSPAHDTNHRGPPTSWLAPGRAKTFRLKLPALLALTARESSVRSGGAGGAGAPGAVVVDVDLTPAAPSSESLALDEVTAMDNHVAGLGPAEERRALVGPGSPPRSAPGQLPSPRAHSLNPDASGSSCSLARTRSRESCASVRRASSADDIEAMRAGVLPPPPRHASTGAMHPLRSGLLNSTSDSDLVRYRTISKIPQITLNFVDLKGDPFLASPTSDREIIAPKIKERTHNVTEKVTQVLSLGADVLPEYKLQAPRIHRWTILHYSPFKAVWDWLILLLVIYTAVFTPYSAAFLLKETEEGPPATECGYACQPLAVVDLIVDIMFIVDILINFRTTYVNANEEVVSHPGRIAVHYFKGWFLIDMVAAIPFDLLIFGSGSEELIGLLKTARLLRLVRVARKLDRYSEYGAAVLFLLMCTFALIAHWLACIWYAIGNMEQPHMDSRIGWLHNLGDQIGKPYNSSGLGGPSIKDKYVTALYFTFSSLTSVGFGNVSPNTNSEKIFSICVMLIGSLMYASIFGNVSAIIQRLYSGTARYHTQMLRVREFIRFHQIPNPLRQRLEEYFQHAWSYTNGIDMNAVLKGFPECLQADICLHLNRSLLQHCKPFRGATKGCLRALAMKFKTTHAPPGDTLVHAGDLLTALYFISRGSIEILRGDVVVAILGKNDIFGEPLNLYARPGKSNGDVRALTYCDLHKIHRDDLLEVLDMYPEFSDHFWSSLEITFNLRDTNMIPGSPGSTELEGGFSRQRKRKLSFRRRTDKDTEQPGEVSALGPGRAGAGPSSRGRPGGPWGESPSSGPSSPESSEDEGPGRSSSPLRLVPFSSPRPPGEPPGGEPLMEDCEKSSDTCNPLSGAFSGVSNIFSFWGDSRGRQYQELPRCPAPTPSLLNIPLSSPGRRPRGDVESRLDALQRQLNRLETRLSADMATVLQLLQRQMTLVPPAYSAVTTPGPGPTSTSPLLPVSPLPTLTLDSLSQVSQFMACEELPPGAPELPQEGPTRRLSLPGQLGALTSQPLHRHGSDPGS
On to `O=C(CCSc1nnc(-c2ccncc2)o1)Nc1ccccc1Cl`, for which the “hERG current change (%, negative = inhibition) at 10uM” value is recorded as -10.9%. The value for `Cc1ccc(N2CC(NS(=O)(=O)c3cc(F)ccc3F)CC2=O)cc1C` (centres unmarked) was -6.74%; that for `CCOC(=O)C1CCCN(C(=O)c2cc(-c3ccccc3)nc3ccccc23)C1` (centres unmarked) was -9.9%; that for `CCOC(=O)C1(CC2CC2)CCN(Cc2ccc(O)c(Cl)c2)CC1` was -41.6%. The value for `CCN(Cc1ccncc1)Cc1ccc(OC)cc1OC.O=C(O)C(=O)O` was -51.4%; that for `CC(=O)Nc1ccc(OCC(O)CNC2CCCC2)cc1.Cl` (centres unmarked) was 6.24%; that for `COC(=O)C1C(=O)C2=C(CC1C)NC(=O)CC2c1ccc(F)cc1` (centres unmarked) was 18.6%. The value for `Cc1ccc(C(=O)N2CCCC(Nc3ccc(F)cc3)C2)cc1C` (centres unmarked) was 0.463%.

Turning to `COc1ccc(CC(=O)N(Cc2ccccc2)c2ccccc2)cc1S(=O)(=O)N1CCOCC1`, the “hERG current change (%, negative = inhibition) at 10uM” value was 1.07%. As to `Cc1ccc(-n2c(SCC(=O)Nc3ccc4c(c3)OCO4)nnc2-c2ccoc2C)cc1`, the “hERG current change (%, negative = inhibition) at 10uM” value was -42.2%. In the case of `CCOC(=O)c1sc2ncnc(N3CCN(C(=O)OCC)CC3)c2c1C` it was -53.4%. In the case of `Cl.Fc1ccc(C(OCCN2CCN(CCCc3ccccc3)CC2)c2ccc(F)cc2)cc1` it was -77.4%.

Consider `COCCn1c(Cc2ccccc2)nnc1SCC(=O)Nc1ccccc1`, for which the “hERG current change (%, negative = inhibition) at 10uM” value was 5.83%.

As to `O=C(CN1CCSCC1)N/N=C/c1ccc(Cl)cc1`, the “hERG current change (%, negative = inhibition) at 10uM” value is recorded as -12.5%. The value for `Cc1nc(Nc2ccc3c(c2)OCCO3)c2oc3ccccc3c2n1` was -5.62%; that for `COc1ccccc1-n1cnc2cc(NCc3ccco3)ccc21` was -20.7%. For the compound `CCCCS(=O)CC(COC)OC(=O)c1ccccc1` (centres unmarked), the “hERG current change (%, negative = inhibition) at 10uM” value was determined as 2.46%. `Cc1ccc2c(c1)C1CN(C)CCC1N2C(=S)Nc1cccnc1` (centres unmarked): the “hERG current change (%, negative = inhibition) at 10uM” value is recorded as -14%. The value for `CCC(C)(C)NC(=O)C(c1cccc(OC)c1OC)N(CCC(C)C)C(=O)CCC(=O)Nc1cc(C)on1` (centres unmarked) was 11.6%.

Take `Cc1nc(-c2ccccc2)nn1-c1ccc([N+](=O)[O-])cc1`: the “hERG current change (%, negative = inhibition) at 10uM” value is listed as -26.2%.

Consider `CCC1C(=O)CC(c2ccc([N+](=O)[O-])cc2)NC1c1ccc([N+](=O)[O-])cc1` (centres unmarked), for which the “hERG current change (%, negative = inhibition) at 10uM” value is on record as -76.3%. The value for `C/C(=N\NC(N)=S)C1C2C3CC4C5CC(C42)C1C53` (centres unmarked) was -10%; that for `FC(F)(F)c1ccccc1CN1CCCC(N2CCN(c3ccccc3)CC2)C1` (centres unmarked) was -0.712%; that for `O=C(CN1CCOCC1)Nc1ccc(OCc2ccccc2)cc1` was -21.3%. In the case of `CC1CN(C(=O)CCC(=O)NCCCN2CCC(Cc3ccccc3)CC2)c2cc(Cl)ccc2O1` (centres unmarked), the “hERG current change (%, negative = inhibition) at 10uM” value is reported as -72.7%. For `O=C(C[n+]1cc(-c2ccccc2)n2c1CCC2)c1cccs1.[Br-]`, the “hERG current change (%, negative = inhibition) at 10uM” value was -3.31%. As to `C/C(CC(=O)Nc1ccc2c(c1)OCCO2)=N\NC(=O)Cc1ccc(Cl)cc1`, the “hERG current change (%, negative = inhibition) at 10uM” value turned out to be 11.2%. In the case of `O=C(COC(=O)C1CCCCC1)Nc1ccc(N2CCCCC2)cc1` it was 2.16%. As for `COc1ccccc1/C=C1\SC(=S)N(NS(=O)(=O)c2ccccc2)C1=O`, the “hERG current change (%, negative = inhibition) at 10uM” value is given as 8.33%. In the case of `CCOC(=O)c1cc2c(=O)n3ccccc3nc2n(CC2CCCO2)c1=NC(C)=O` (centres unmarked) it was -1.13%; in that of `CCOCCCN(C(=O)c1snc(C(N)=O)c1N)C(C(=O)NCCC(C)C)c1ccc(Cl)cc1` (centres unmarked), -68.1%; in that of `Cc1ccccc1-c1cnn(-c2cccc([N+](=O)[O-])c2)c1N`, -56.7%. The value for `CC(C)Cc1cc(CN2CCC(CO)(Cc3cccc(C(F)(F)F)c3)CC2)[nH]n1` was -78%; that for `Cn1ncc(Cl)c1C(=O)N1CCc2ccccc21` was -13.9%; that for `CCOC(=O)N1CCN(C(=O)c2c[nH]c3ccc(S(=O)(=O)N(C)c4ccccc4C)cc3c2=O)CC1` was -1.1%. Regarding `CCN1CCN(C(c2cccs2)C(C)NC(=O)c2cccc(OC)c2)CC1` (centres unmarked), the “hERG current change (%, negative = inhibition) at 10uM” value is given as -4.05%. The value for `CCC(c1nnnn1Cc1ccccc1)N1CCN(c2ccccc2)CC1` (centres unmarked) was -8.7%; that for `COc1cccc2sc(N(CCN(C)C)C(=O)c3ccc4c(c3)CCCC4)nc12.Cl` was -66.7%. In the case of `Cc1ccc(-n2ncc(C(=O)O)c2C2CCN(C(=O)OC(C)(C)C)CC2)cc1` it was -3.86%; in that of `CN(c1ccccc1)S(=O)(=O)c1ccc(Cl)c(C(=O)NCc2ccccc2CN2CCCC2)c1`, -65.9%; in that of `Cc1cc(Br)c(NC(=O)COC(=O)CSc2nnc(-c3ccc(Cl)cc3)o2)c(Br)c1`, 1.39%.

For `N#CCC(=O)Nc1ccc(C(=O)N2CCN(c3ccccn3)CC2)cc1`, the “hERG current change (%, negative = inhibition) at 10uM” value is 18.4%. The value for `CCNc1nc(NCC)nc(N(C#N)CCOc2ccccc2)n1` was -55.1%; that for `O=C(COc1ccccc1O)Nc1ccccc1Cl` was -4.32%. In the case of `CN(C)S(=O)(=O)c1cc(NC(=O)CN2CCN(c3ccccc3F)CC2)ccc1Cl` it was 5.43%; in that of `O=C(N/N=C/C=C/c1ccccc1)c1n[nH]c2c1CCC2`, 9.22%. The value for `C[C@H](CCC(=O)NCC(=O)[O-])[C@H]1CC[C@H]2[C@@H]3[C@H](O)C[C@@H]4C[C@H](O)CC[C@]4(C)[C@H]3C[C@H](O)[C@]12C.O.[Na+]` was -21.4%.
